# According to PubChem BioAssay (EPA / NIEHS):
# Inconclusive results are not listed. The source holds several records for some structures; these can differ, active in one and inactive in another. Active and inactive are the calls of the source. The calls were made as follows, unless noted: active = hit-call score of the fitted dose curve at least 0.9, where 1 is the maximum; inconclusive = response in the unintended direction; inactive = score below 0.9.
# Key:
# [1] = read-out: NAD(P)H dehydrogenase [quinone] 1 (NQO1), NQO1 (gene 1728); assay: LTEA_HepaRG_NQO1: Life Technologies and Expression Analysis (LTEA) Assay for NAD(P)H dehydrogenase [quinone] 1 (NQO1) using HepaRG (AID 2283526; active = hit-call score of the fitted dose curve at least 0.9, where 1 is the maximum; inactive = score below 0.9); details: mRNA level, 48 h; actives raise or lower the signal
# Procedure, shortened: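 NQO1 transcript induction or loss measured by TaqMan qRT-PCR, referenced to three housekeeping genes and fitted bidirectionally against 0.5% DMSO. HepaRG cultures exposed 48 h, duplicate, eight-point half-log series, top 100 uM.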
# [2] = read-out: Nuclear factor erythroid 2-related factor 2 (Homo sapiens) (UniProt Q16236); assay: LTEA_HepaRG_NFE2L2: Life Technologies and Expression Analysis (LTEA) Assay for Nuclear factor erythroid 2-related factor 2 (NFE2L2) Transcription Factor using HepaRG (AID 2283527; active = hit-call score of the fitted dose curve at least 0.9, where 1 is the maximum; inactive = score below 0.9); details: mRNA level, 48 h; actives raise or lower the signal
# Procedure, shortened: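 NFE2L2 transcript level was read by qRT-PCR (housekeeping ACTB/GAPDH/POLR2A normalisation) after 48 h chemical treatment of HepaRG in serum-free induction medium. Duplicate 8-point half-log curves, top 100 uM, 0.5% DMSO vehicle; up- or down-regulation fitted against vehicle.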
# [3] = read-out: succinate dehydrogenase complex iron sulfur subunit B (SDHB), SDHB (gene 6390); assay: LTEA_HepaRG_SDHB: Life Technologies and Expression Analysis (LTEA) Assay for succinate dehydrogenase complex iron sulfur subunit B (SDHB) using HepaRG (AID 2283528; active = hit-call score of the fitted dose curve at least 0.9, where 1 is the maximum; inactive = score below 0.9); details: mRNA level, 48 h; actives raise or lower the signal
# Procedure, shortened: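 SDHB transcript level read by TaqMan qRT-PCR, housekeeping-normalised (ACTB, GAPDH, POLR2A), after 48 h chemical treatment of plated HepaRG cells; eight concentrations top 100 uM, half-log steps, 0.5% DMSO, duplicates; fitted both directions against DMSO.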
# [4] = read-out: Signal transducer and activator of transcription 3 (Homo sapiens) (UniProt P40763); assay: LTEA_HepaRG_STAT3: Life Technologies and Expression Analysis (LTEA) Assay for Signal transducer and activator of transcription (STAT3) using HepaRG (AID 2283529; active = hit-call score of the fitted dose curve at least 0.9, where 1 is the maximum; inactive = score below 0.9); details: mRNA level, 48 h; actives raise or lower the signal
# Procedure, shortened: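 STAT3 transcript quantified by qRT-PCR against three housekeeping genes (ACTB, GAPDH, POLR2A), fitted both directions relative to DMSO. HepaRG cultures exposed 48 h to eight half-log concentrations, top 100 uM, 0.5% DMSO, serum-free induction medium.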
# [5] = read-out: solute carrier (SLCO1B1), SLCO1B1 (gene 10599); assay: LTEA_HepaRG_SLCO1B1: Life Technologies and Expression Analysis (LTEA) Assay for solute carrier (SLCO1B1) using HepaRG (AID 2283530; active = hit-call score of the fitted dose curve at least 0.9, where 1 is the maximum; inactive = score below 0.9); details: mRNA level, 48 h; actives raise or lower the signal
# Procedure, shortened: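 Differentiated human HepaRG cells, plated 48 h, switched to serum-free induction medium and exposed in duplicate for 48 h to 8 half-log concentrations (top 100 uM) in 0.5% DMSO. SLCO1B1 mRNA by TaqMan qRT-PCR, normalized to ACTB/GAPDH/POLR2A.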
# [6] = read-out: sulfotransferase 2A1 (SULT2A1), SULT2A1 (gene 6822); assay: LTEA_HepaRG_SULT2A1: Life Technologies and Expression Analysis (LTEA) Assay for sulfotransferase 2A1 (SULT2A1) using HepaRG (AID 2283531; active = hit-call score of the fitted dose curve at least 0.9, where 1 is the maximum; inactive = score below 0.9); details: mRNA level, 48 h; actives raise or lower the signal
# Procedure, shortened: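 Differentiated human HepaRG cells in serum-free induction medium were exposed for 48 h to eight half-log concentrations (top 100 uM, 0.5% DMSO). SULT2A1 mRNA was measured by qRT-PCR, normalized to ACTB, GAPDH and POLR2A, and fitted bidirectionally against DMSO.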
# [7] = read-out: Transforming Growth Factor (TGFA), TGFA (gene 7039); assay: LTEA_HepaRG_TGFA: Life Technologies and Expression Analysis (LTEA) Assay for Transforming Growth Factor (TGFA) using HepaRG (AID 2283532; active = hit-call score of the fitted dose curve at least 0.9, where 1 is the maximum; inactive = score below 0.9); details: mRNA level, 48 h; actives raise or lower the signal
# Procedure, shortened: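 TGFA transcript quantified by qRT-PCR (Fluidigm arrays) against three housekeeping genes, after 48 hours chemical treatment of HepaRG cells. Top concentration 100 uM with half-log dilutions, 8 points, duplicates, 0.5% DMSO.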
# [8] = read-out: Transforming Growth Factor (TGFB1), TGFB1 (gene 7040); assay: LTEA_HepaRG_TGFB1: Life Technologies and Expression Analysis (LTEA) Assay for Transforming Growth Factor (TGFB1) Transporter using HepaRG (AID 2283533; active = hit-call score of the fitted dose curve at least 0.9, where 1 is the maximum; inactive = score below 0.9); details: mRNA level, 48 h; actives raise or lower the signal
# Procedure, shortened: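 Differentiated human HepaRG cells in serum-free induction medium were exposed in duplicate for 48 h to eight concentrations (top 100 uM, half-log steps, 0.5% DMSO). TGFB1 mRNA was quantified by qRT-PCR, normalized to ACTB, GAPDH, POLR2A, and fitted bidirectionally against DMSO.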
# TIMP1, TIMP1 (gene 7076) = assay: LTEA_HepaRG_TIMP1: Life Technologies and Expression Analysis (LTEA) Assay for TIMP1 using HepaRG (AID 2283534; active = hit-call score of the fitted dose curve at least 0.9, where 1 is the maximum; inactive = score below 0.9;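 also: TaqMan qRT-PCR signal normalized to ACTB GAPDH and POLR2A housekeeping genes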); details: mRNA level, 48 h; actives raise or lower the signal
# Procedure, shortened: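 Differentiated human HepaRG cells in serum-free induction medium were exposed 48 h to chemicals (8 half-log concentrations, top 100 uM, 0.5% DMSO). TIMP1 mRNA was quantified by TaqMan qRT-PCR, normalized to ACTB/GAPDH/POLR2A; bidirectional fit versus DMSO.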
# [9] = read-out: Tumor necrosis factor receptor 1 (TNFRSF1A), TNFRSF1A (gene 7132); assay: LTEA_HepaRG_TNFRSF1A: Life Technologies and Expression Analysis (LTEA) Assay for Tumor necrosis factor receptor 1 (TNFRSF1A) using HepaRG (AID 2283535; active = hit-call score of the fitted dose curve at least 0.9, where 1 is the maximum; inactive = score below 0.9); details: mRNA level, 48 h; actives raise or lower the signal
# Procedure, shortened: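 Differentiated human HepaRG cells were exposed in duplicate for 48 h in serum-free induction medium to eight concentrations (top 100 uM, half-log steps, 0.5% DMSO). TNFRSF1A mRNA was quantified by qRT-PCR, normalized to ACTB, GAPDH and POLR2A, then fitted bidirectionally against DMSO.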
# [10] = read-out: Thyroid Hormone Responsive (THRSP), THRSP (gene 7069); assay: LTEA_HepaRG_THRSP: Life Technologies and Expression Analysis (LTEA) Assay for Thyroid Hormone Responsive (THRSP) using HepaRG (AID 2283536; active = hit-call score of the fitted dose curve at least 0.9, where 1 is the maximum; inactive = score below 0.9); details: mRNA level, 48 h; actives raise or lower the signal
# Procedure, shortened: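 THRSP transcript quantified by Fluidigm qRT-PCR against three housekeeping genes after 48 h chemical exposure of HepaRG cells in serum-free induction medium; eight-point half-log series, top 100 uM, 0.5% DMSO vehicle, duplicate wells.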
# [11] = read-out: Cellular tumor antigen p53 (Homo sapiens) (UniProt P04637); assay: LTEA_HepaRG_TP53: Life Technologies and Expression Analysis (LTEA) Assay for Tumor Protein P53 (TP53) using HepaRG (AID 2283537; active = hit-call score of the fitted dose curve at least 0.9, where 1 is the maximum; inactive = score below 0.9); details: mRNA level, 48 h; actives raise or lower the signal
# Procedure, shortened: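 TP53 transcript measured by qRT-PCR, normalized to three housekeeping genes, after 48 h treatment of human HepaRG cultures with chemicals from 100 uM downward in half-log steps (0.5% DMSO vehicle, serum-free induction medium). Up- or down-regulation fitted against DMSO.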
# [12] = read-out: UDP glucuronosyltransferase (UGT1A1), UGT1A1 (gene 54658); assay: LTEA_HepaRG_UGT1A1: Life Technologies and Expression Analysis (LTEA) Assay for UDP glucuronosyltransferase (UGT1A1) using HepaRG (AID 2283538; active = hit-call score of the fitted dose curve at least 0.9, where 1 is the maximum; inactive = score below 0.9); details: mRNA level, 48 h; actives raise or lower the signal
# Procedure, shortened: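 UGT1A1 transcript level, measured by qRT-PCR with three housekeeping genes for normalization, after 48 h treatment of human HepaRG cells (0.5% DMSO, duplicates, up to 100 uM, half-log steps, 8 points). Curves fit both directions against DMSO baseline.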
# [13] = read-out: UDP glucuronosyltransferase (UGT1A6), UGT1A6 (gene 54578); assay: LTEA_HepaRG_UGT1A6: Life Technologies and Expression Analysis (LTEA) Assay for UDP glucuronosyltransferase (UGT1A6) using HepaRG (AID 2283539; active = hit-call score of the fitted dose curve at least 0.9, where 1 is the maximum; inactive = score below 0.9); details: mRNA level, 48 h; actives raise or lower the signal
# Procedure, shortened: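 Human HepaRG cells were dosed for 48 h in serum-free induction medium with 0.5% DMSO vehicle, eight-point half-log series from 100 uM, in duplicate. UGT1A6 mRNA was measured by qRT-PCR, normalized to ACTB, GAPDH, POLR2A, and fitted bidirectionally against DMSO.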
# [14] = read-out: X-box binding protein 1 (XBP1), XBP1 (gene 7494); assay: LTEA_HepaRG_XBP1: Life Technologies and Expression Analysis (LTEA) Assay for X-box binding protein 1 (XBP1) using HepaRG (AID 2283540; active = hit-call score of the fitted dose curve at least 0.9, where 1 is the maximum; inactive = score below 0.9); details: mRNA level, 48 h; actives raise or lower the signal
# Procedure, shortened: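 Differentiated human HepaRG cells in serum-free induction medium were exposed in duplicate for 48 h to eight half-log concentrations up to 100 uM in 0.5% DMSO. XBP1 mRNA was quantified by qRT-PCR, normalised to ACTB, GAPDH and POLR2A, with bidirectional fitting against DMSO.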
# [15] = LTEA_HepaRG_LDH_cytotoxicity: Cytotoxicity Assessment in the Life Technologies and Expression Analysis (LTEA) Assay (AID 2283563)
# Procedure, shortened: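 Differentiated human HepaRG cells, plated 48 h beforehand, were switched to serum-free induction medium and exposed for 48 h to eight half-log concentrations (top 100 uM) in 0.5% DMSO. LDH was measured in spent medium; activity was fitted relative to DMSO vehicle.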
# [16] = ATG_XTT_Cytotoxicity: Cytotoxicity Assessment in the Attagene TRANS-FACTORIAL HepG2 Assay (AID 2283584)
# Procedure, shortened: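 HepG2 human liver cells, transiently transfected with multiple GAL4-UAS reporter units, were dosed and read at 24 h by XTT as cell number. Loss of signal was fitted relative to DMSO negative control baseline.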
# [17] = TOX21_p53_BLA_p2_viability: Viability Assessment in the Tox21 HCT-116 p53 Agonism Beta-lactamase Assay, Phase 2 (AID 2283591);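 also: compound exposure lasted 16 h at 37 °C; actives lower the ATP signal meaning cytotoxicity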
# Procedure, shortened: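 Cytotoxicity readout: CellTiter-Glo ATP luminescence, 30 min at room temperature, after the beta-lactamase read. Cells were HCT116 exposed 16 h at 37C to compounds pin-transferred at 217-fold dilution from DMSO stocks.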
# [18] = biological target: Cellular tumor antigen p53 (Homo sapiens) (UniProt P04637); assay: TOX21_p53_BLA_p2_ratio: Tox21 HCT-116 p53 Agonism Beta-lactamase Assay, Ratio, Phase 2 (AID 2283592)
# Procedure, shortened: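 Ratio endpoint: beta-lactamase cleavage of CCF4-AM, blue (460 nm) over green (530 nm). HCT116 reporter line; 16 h treatment, 37C; substrate 2 h RT.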
# [19] = TOX21_p53_BLA_p3_viability: Viability Assessment in the Tox21 HCT-116 p53 Agonism Beta-lactamase Assay, Phase 3 (AID 2283593);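 also: cells exposed to compound for 16 h before reading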
# Procedure, shortened: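 Cellular ATP was quantified by CellTiter-Glo luminescence, read after 30 min at room temperature. Beforehand, HCT116 cells (4000/well) received compound 5 h post-seeding, 217-fold diluted from DMSO, then incubated 16 h at 37C.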
# Cellular tumor antigen p53 (Homo sapiens), sequence (P04637 whole entry, looked up): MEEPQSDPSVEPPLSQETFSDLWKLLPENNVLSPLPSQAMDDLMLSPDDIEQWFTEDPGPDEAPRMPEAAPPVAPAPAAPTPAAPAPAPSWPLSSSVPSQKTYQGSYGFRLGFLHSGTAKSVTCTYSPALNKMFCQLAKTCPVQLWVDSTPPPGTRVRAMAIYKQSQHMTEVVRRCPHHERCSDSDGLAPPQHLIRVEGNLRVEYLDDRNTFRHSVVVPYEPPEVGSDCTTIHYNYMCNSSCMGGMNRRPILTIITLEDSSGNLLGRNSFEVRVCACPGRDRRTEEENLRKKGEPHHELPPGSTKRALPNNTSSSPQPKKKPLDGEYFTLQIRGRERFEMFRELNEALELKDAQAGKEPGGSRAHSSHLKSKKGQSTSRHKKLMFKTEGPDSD
# Signal transducer and activator of transcription 3 (Homo sapiens), sequence (P40763 whole entry, looked up): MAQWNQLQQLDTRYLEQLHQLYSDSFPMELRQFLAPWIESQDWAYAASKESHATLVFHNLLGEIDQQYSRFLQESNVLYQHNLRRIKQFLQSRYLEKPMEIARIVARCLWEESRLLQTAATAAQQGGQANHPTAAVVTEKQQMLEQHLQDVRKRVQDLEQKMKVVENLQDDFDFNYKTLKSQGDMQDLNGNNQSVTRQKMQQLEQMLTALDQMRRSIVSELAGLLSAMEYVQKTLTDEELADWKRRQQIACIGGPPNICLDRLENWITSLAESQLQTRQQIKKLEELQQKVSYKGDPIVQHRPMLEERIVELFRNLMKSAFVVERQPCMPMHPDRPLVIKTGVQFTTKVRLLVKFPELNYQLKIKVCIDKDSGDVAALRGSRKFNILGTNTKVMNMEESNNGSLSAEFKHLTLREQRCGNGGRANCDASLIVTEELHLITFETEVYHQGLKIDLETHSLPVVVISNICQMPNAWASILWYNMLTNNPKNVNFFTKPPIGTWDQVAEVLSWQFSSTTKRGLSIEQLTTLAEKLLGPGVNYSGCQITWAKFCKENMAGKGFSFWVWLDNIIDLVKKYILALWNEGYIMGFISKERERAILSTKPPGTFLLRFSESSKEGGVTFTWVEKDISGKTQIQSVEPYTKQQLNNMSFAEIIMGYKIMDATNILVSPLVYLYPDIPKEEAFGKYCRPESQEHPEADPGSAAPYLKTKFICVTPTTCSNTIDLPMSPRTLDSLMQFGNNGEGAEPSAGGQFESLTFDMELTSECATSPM
# Nuclear factor erythroid 2-related factor 2 (Homo sapiens), sequence (Q16236 whole entry, looked up): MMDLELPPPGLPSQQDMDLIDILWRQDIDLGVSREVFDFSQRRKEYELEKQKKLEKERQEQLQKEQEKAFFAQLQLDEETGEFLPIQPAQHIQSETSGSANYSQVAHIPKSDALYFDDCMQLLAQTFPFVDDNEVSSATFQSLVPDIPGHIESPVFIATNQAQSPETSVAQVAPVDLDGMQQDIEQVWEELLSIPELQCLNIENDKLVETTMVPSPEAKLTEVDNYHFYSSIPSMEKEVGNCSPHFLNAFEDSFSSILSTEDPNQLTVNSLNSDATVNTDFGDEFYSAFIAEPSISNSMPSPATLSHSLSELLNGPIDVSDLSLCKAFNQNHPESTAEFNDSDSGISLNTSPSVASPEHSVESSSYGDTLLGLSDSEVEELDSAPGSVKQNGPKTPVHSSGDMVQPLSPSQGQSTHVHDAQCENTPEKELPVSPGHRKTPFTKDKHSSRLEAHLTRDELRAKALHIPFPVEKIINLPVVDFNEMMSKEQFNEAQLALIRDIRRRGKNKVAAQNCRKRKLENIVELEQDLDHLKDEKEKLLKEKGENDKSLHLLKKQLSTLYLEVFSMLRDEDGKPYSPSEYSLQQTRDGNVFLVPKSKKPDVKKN
structure (smiles),measurement,setting,value
CS(=O)(=O)OCCCCOS(C)(=O)=O,outcome,[1],inactive
same,outcome,[2],inactive
same,outcome,[3],inactive
same,outcome,[4],inactive
same,outcome,[5],inactive
same,outcome,[6],inactive
same,outcome,[7],inactive
same,outcome,[8],inactive
same,outcome,"TIMP1, TIMP1 (gene 7076)",inactive
same,outcome,[9],inactive
same,outcome,[10],inactive
same,outcome,[11],inactive
same,outcome,[12],inactive
same,outcome,[13],inactive
same,outcome,[14],inactive
same,outcome,[15],inactive
same,outcome,[16],inactive
same,outcome,[17],inactive
same,outcome,[18],inactive
same,AC50,[19],0.0231 nM (active)
same,outcome,[19],inactive
CC1=C(Br)C(=O)C(Br)=C/C1=C(/c1ccccc1S(=O)(=O)O)c1cc(Br)c(O)c(Br)c1C,outcome,[16],inactive
CCCCCCC(C)(C)S,outcome,[16],inactive
Clc1cc(Cl)c(-c2c(Cl)c(Cl)cc(Cl)c2Cl)cc1Cl,outcome,[16],inactive
CC(C)Nc1nc(N)nc(Cl)n1,outcome,[16],inactive
Nc1ccc2cc(S(=O)(=O)O)cc(O)c2c1N=Nc1ccccc1C(F)(F)F,outcome,[16],inactive
CS(=O)(=O)c1ccc(C2=C(c3ccccc3)C(=O)OC2)cc1,outcome,[16],inactive
BrCc1cccc(Oc2ccccc2)c1,outcome,[16],inactive
